Test results: PubChem BioAssay (NCI)
This is part of a sample that, as a whole, favours compounds with a hit. Of some 83,000 tested, about 20% had one in any assay.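 Note: values are percent growth. 100 is the growth of untreated cells, values between 100 and 0 indicate rising inhibition; between -100 and 0 indicates cell death.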 Values without a mark were called inactive. Activity calls are given as the source filed them. Rule for the calls: active = growth percent below 10; inactive = the rest.

Columns and labels:
Assay in all cases: NCI-60 one-dose screen, 48 h (100 = growth as untreated, 0 = no growth, -100 = all killed)
Conditions in all cases: 10 µM unless noted
[1] = system: SR leukemia
[2] = system: RPMI-8226 leukemia
[3] = system: OVCAR-8 ovarian
[4] = system: OVCAR-5 ovarian
[5] = system: OVCAR-4 ovarian
[6] = system: SK-OV-3 ovarian
[7] = system: IGROV1 ovarian
[8] = system: OVCAR-3 ovarian
[9] = system: HS 578T breast
[10] = system: NCI/ADR-RES ovarian
[11] = system: T-47D breast
[12] = system: BT-549 breast
[13] = system: MDA-MB-435 melanoma
[14] = system: SW-620 colon
[15] = system: MCF7 breast
[16] = system: HCT-116 colon
[17] = system: HCC-2998 colon
[18] = system: KM12 colon

Row | Compound | growth [1] | growth [2] | growth [3] | growth [4] | growth [5] | growth [6] | growth [7] | growth [8] | growth [9] | growth [10] | growth [11] | growth [12] | growth [13] | growth [14] | growth [15] | growth [16] | growth [17] | growth [18] [%]
1 | O=C(O)c1cn(C2CC2)c2cc(N3CCN(C(=O)N(c4ccccc4)c4nc(-c5ccccc5)cs4)CC3)c(F)cc2c1=O | -5.43% (active) | 9.25% (active) | 12.5% | 6.16% (active) | 25.4% | -16.2% (active) | 7.38% (active) | 3.78% (active) | 24.5% | 2.3% (active) | 11.4% | -13% (active) | 8.3% (active) | 20.7% | 6.99% (active) | 5.04% (active) | 16.5% | –
2 | COCCOc1cc2ncnc(N3CCN(c4ncc(S(=O)(=O)N5CCCCC5)cn4)CC3)c2cc1OCCOC | 72.9% | 90.2% | 97% | 114% | 105% | 123% | 99.2% | 114% | 114% | 97.6% | 87% | 105% | 105% | 109% | 78.7% | 100% | 99.3% | –
3 | N#CSc1c[nH]c2cccc(/C=C/C(=O)/C=C(/C=C/c3cccc4[nH]cc(SC#N)c34)OB(F)F)c12 | 6.43% (active) | -6.08% (active) | -26.1% (active) | -10.8% (active) | 7.06% (active) | 78.7% | 3.87% (active) | 2.33% (active) | 26.3% | 25.7% | 9.55% (active) | -25.3% (active) | -74.7% (active) | -35% (active) | -22.6% (active) | -88.5% (active) | -32.7% (active) | –
4 | C/C(=N\O)c1ccc(Cl)cc1 | 78.1% | 107% | 88.6% | 118% | 109% | 108% | 155% | 113% | 90.4% | 108% | 110% | 96% | 112% | 99.9% | 101% | 97.5% | 95.9% | 118
5 | N#CC1=C(c2ccccc2)Nc2c(c(-c3ccc(Cl)cc3)nn2-c2ccccc2)C12C(=O)Nc1ccc(Cl)cc12 (stereo unspecified) | 53.9% | 47.4% | 84% | 82.6% | 87.8% | 90.8% | 57.1% | 88.1% | 62.2% | 87.8% | 55.8% | 76.2% | 45.3% | 85.9% | 54.9% | 65.5% | 90.6% | –
6 | CN1CCc2nc3sc(C(N)=O)c(N)c3c(-c3cccs3)c2C1 | 22.8% | 75.7% | 22.2% | 15.1% | 64.5% | 57.4% | 26.2% | -32.5% (active) | 32.4% | 40.6% | 42.9% | 10.7% | 29.6% | 35% | 12.6% | 4.02% (active) | 53.5% | –
7 | COC(=O)[C@]1(C)CCC[C@]2(C)[C@H]3C[C@H]4C(C(C)C)=C[C@]3(CC[C@H]21)[C@@H]1C(=O)CC[C@H](OCCC#N)[C@@H]14 | 58.9% | 68% | 99.2% | 129% | 77.3% | 109% | 67.3% | 81.5% | 79.9% | 77.8% | 66.4% | 87.5% | 84.9% | 86.4% | 59.5% | 77.6% | 96.4% | 82
8 | O=C1C(Cl)=C(NCCCCCCNC2=C(Cl)C(=O)c3ccccc3C2=O)C(=O)c2ccccc21 | 88% | 85.2% | 77.6% | 110% | 22.5% | 98% | 38.2% | 47.3% | 89.3% | 93.5% | 90.7% | 91.2% | 79.4% | 73.3% | 81.6% | 88% | 103% | –
9 | O=C(/C=C(/C=C/c1ccc2[nH]ccc2c1)OB(F)F)/C=C/c1ccc2[nH]ccc2c1 | 2.78% (active) | -31.2% (active) | -29.9% (active) | 15.4% | 2.28% (active) | 13.6% | 5.09% (active) | -16.2% (active) | 31.4% | 14.3% | 6.23% (active) | -28.2% (active) | -4.54% (active) | 6.41% (active) | 12.5% | -79% (active) | -88.3% (active) | –
10 | O=C(/C=C/c1cccs1)Nc1ncc(Cc2ccccc2F)s1 | 26.1% | 23.7% | 29.8% | 34.5% | 48% | 27.5% | 35.4% | -6.37% (active) | 16% | 11.6% | 23.8% | 52.3% | -64.4% (active) | 24.5% | 17.1% | 28.6% | 44.4% | –
11 | CC(C)c1ccc(C(=O)Nc2nc3ccc(O)c(CN(C)C)c3s2)cc1 | 32.9% | 70.1% | 82.8% | 70.1% | 74.4% | 90.8% | 80.7% | 91.3% | 86.8% | 87.8% | 77.8% | 73.6% | 55.4% | 36.2% | 80.5% | 47.3% | 63.7% | –
12 | CN(C)CC1CCC(CN(C)C)C1=O (stereo unspecified) | 59.7% | 62.2% | 105% | 122% | 115% | 105% | 115% | 132% | 105% | 117% | 106% | 110% | 121% | 86.9% | 93.7% | 93.9% | 114% | 115
13 | C=CCSc1nnc(NC(=O)CCl)s1 | 88.4% | 73% | 92.5% | 120% | 73.2% | 119% | 81.6% | 94.8% | 93.7% | 93% | 90.3% | 79% | 90.8% | 105% | 90.1% | 86.3% | 130% | –
14 | COCCn1cc(-c2nc(-c3cc4cccnc4[nH]3)cs2)c2cc(OC)ccc21 | 2.96% (active) | 27.1% | 25.3% | 26.3% | 15.6% | 21% | 24.5% | 27.6% | -4.1% (active) | 28.5% | -12.4% (active) | 1.78% (active) | 52.4% | 48.4% | 0.765% (active) | 30.3% | 57.6% | –
15 | N#Cc1nc(-c2ccccc2)oc1S(=O)(=O)N1CCN(c2ccccc2)CC1 | 14.7% | 63.4% | 81.3% | 112% | 99.5% | 105% | 78.9% | 111% | 102% | 97.5% | 91.1% | 90.8% | 86.3% | 64.1% | 51.5% | 44.9% | 102% | 104
16 | Nc1ncnc2c1c(-c1cccc(Cl)c1)nn2CC(=O)N1CCOCC1 | 116% | 108% | 102% | 101% | 96.6% | 109% | 99.2% | 106% | 103% | 103% | 105% | 97.2% | 104% | 106% | 94.9% | 101% | 110% | 102
17 | Clc1cccc(Nc2ncnc3ccc(-c4cnc5[nH]ccc5c4)cc23)c1 | 60% | 60% | 68.2% | 78.7% | 85% | 71.1% | 25.1% | 64.6% | 81.4% | 77% | 28.3% | 77.4% | 88.3% | 107% | 48.3% | 75.1% | 95% | –
18 | CS(=O)(=O)c1ccc(-c2cnn3ccc(-c4cccc(S(=O)(=O)C5CC5)c4)nc23)cc1 | 49.3% | 49.1% | 43.7% | 68.7% | 67.9% | 32.2% | 13.1% | 54.7% | 45.5% | 71.8% | -6.07% (active) | 53.4% | 59.1% | 74.2% | 18% | 55.5% | 75.4% | –
